Inconclusive results are not listed. A number with no mark means an inactive call. Calls of active or inactive are those of the source. Calls follow the shape of the dose curve; as a rule, active = well fitted inhibition curve with a large enough effect in the signal ratio in the repeat runs, with a control signal flat; inconclusive = weak or mixed curves, or effect the other way; inactive = flat fitted curve, though single readings scatter; the % refers to the signal ratio.
What follows are molecules tested against D(2) dopamine receptor (Homo sapiens) (UniProt P14416) (assay: Dopamine D2 receptor (DRD2) small molecule antagonists, cell-based qHTS assay (AID 1963595)). Settings: HEK293-DRD2 cAMP HTRF antagonist mode; series mostly up to 92.4 µM; activity change, negative = inhibition: at the top concentration.
D(2) dopamine receptor (Homo sapiens), sequence (P14416 whole entry, looked up): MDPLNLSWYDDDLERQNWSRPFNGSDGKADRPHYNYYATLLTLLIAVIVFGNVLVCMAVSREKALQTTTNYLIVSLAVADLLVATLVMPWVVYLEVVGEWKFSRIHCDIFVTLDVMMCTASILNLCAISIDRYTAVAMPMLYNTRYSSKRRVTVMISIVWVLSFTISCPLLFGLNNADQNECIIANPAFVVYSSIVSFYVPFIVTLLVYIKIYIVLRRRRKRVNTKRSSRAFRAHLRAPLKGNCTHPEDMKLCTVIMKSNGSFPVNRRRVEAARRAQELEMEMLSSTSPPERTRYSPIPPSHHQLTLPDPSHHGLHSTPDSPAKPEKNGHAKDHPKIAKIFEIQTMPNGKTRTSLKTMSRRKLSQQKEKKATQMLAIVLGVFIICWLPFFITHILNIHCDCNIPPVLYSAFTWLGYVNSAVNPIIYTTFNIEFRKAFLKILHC
Excerpt: National Center for Advancing Translational Sciences [NCATS]
Division of Preclinical Innovation [DPI]
U.S. Environmental Protection Agency [EPA]
National Institutes of Environmental Health Sciences [NIEHS]
National Toxicology Program [NTP]
U.S. Food and Drug Administration [FDA]
DRD2 is the D2 subtype of the dopamine receptor, which is coupled to Gi subtype of G protein-coupled receptor. This G protein-coupled receptor inhibits adenylyl cyclase activity. The DRD2-HEK293 cell line stably expressing D2 dopamine receptor can be used for screening agonists and antagonists of interactions between D2 and its ligands. The Hek293-DRD2 cAMP assay is based on HTRF technology. It measures changes of cAMP accumulation in response to Gi coupled GPCR activation or inhibition.
Tox21 Assay Protocol Summary:
DRD2-Hek293 cells were dispensed at 600 cells/3uL/well in 1536-well white plates using a Multidrop Dispenser. After the assay plates were incubated at a 37 C/5% CO2 incubator for 24 h, 1 uL of Ro20-1724 at final concentration of 0.1 mM was transferred to the assay plate by a Flying Reagent Dispenser. Following Ro20-1724 addition, 23 nL of compound dissolved in DMSO, positive controls or DMSO only was added to the assay plates via Wako pintool station. The assay plates were incubated at room temperature for 10 min. Next, 1 uL of mixture of NKH477 (final concentration at 200 nM) and quinpirole (final concentration at 12 nM) was added into the plates. After the assay plates were incubated at room temperature for an additional 30 min, 2.5 ul/well of cAMP-d2 and 2.5 ul/well of anti-cAMP-cryptate were added respectively into the assay plates using a Flying Reagent Dispenser. The plates were incubated at room temperature for 1 h. The fluorescence intensity in the plates was measured at 340 nm excitation and 665 & 620 nm emission by an Envision plate reader.
`CO[Si](CCCOCC1CO1)(OC)OC` (stereo not given) was tested, and the Potency was “inactive”.
With `CCN(CC)S(=O)(=O)c1ccc(C(=O)O)cc1` the “activity change, negative = inhibition” value was -5.78% [at 42.5 µM].
In the case of `O=C(Nc1ccc([N+](=O)[O-])cc1Cl)c1cc(Cl)ccc1O`, the Potency is reported as “inactive”.
`CC(C)CCCCCOC(=O)CS` was tested, and the “activity change, negative = inhibition” value was -24.3%.
For `CCCCCOC(C)=O`, the Potency was “inactive”.
`O=S(=O)(O)c1ccccc1O` was tested, and the “activity change, negative = inhibition” value was -2.74%.
`Cn1c(=O)c2c(ncn2C)n(C)c1=O` was tested, and the Potency was “inactive”.
With `NC(=O)c1ccccc1Cl` the “activity change, negative = inhibition” value was -7.98%.
In the case of `CCCCCCCCCCCCCC`, the “activity change, negative = inhibition” value is reported as -2.94%.
In the case of `C=CC(=O)CC`, the “activity change, negative = inhibition” value is reported as -0.466%.
`CC(C)C(=O)c1c(C(C)C)nn2ccccc12` was tested, and the “activity change, negative = inhibition” value was 7.08% [at 42.5 µM].
In the case of `O=c1[nH]c(=O)c2ccccc2o1`, the “activity change, negative = inhibition” value is reported as -0.287% [at 42.5 µM].
With `CCCCOC(=O)C(C)OC(=O)CCC` (stereo not given) the “activity change, negative = inhibition” value was -1.46%.
`COCCOCCOCCOCCOCCO` was tested, and the “activity change, negative = inhibition” value was 18.2%.
For `c1ccc2ncccc2c1`, the Potency was “inactive”.
For `CC(=O)c1ccc2ccccc2c1`, the “activity change, negative = inhibition” value was 5.41%.
For `C=CC(=O)CCCCC`, the “activity change, negative = inhibition” value was 6.29%.
In the case of `O=C(Oc1ccccc1)c1ccccc1`, the Potency is reported as “inactive”.
With `O=[N+]([O-])c1ccc(CCO)cc1` the “activity change, negative = inhibition” value was 1.02%.
For `COC(=O)c1ccc(C(=O)OC)cc1`, the Potency was “inactive”.
In the case of `Nc1ncnc2c1ncn2Cc1c(F)cccc1Cl`, the “activity change, negative = inhibition” value is reported as -1.45% [at 42.5 µM].
In the case of `Cc1ccc(N)cc1[N+](=O)[O-]`, the “activity change, negative = inhibition” value is reported as -0.883%.
`O=C1NCCN1CCO` was tested, and the “activity change, negative = inhibition” value was 3.29%.
In the case of `C=C(C)C(=O)OCCC(C)OC(=O)C(=C)C` (stereo not given), the “activity change, negative = inhibition” value is reported as 4.53%.
In the case of `NC(=O)Nc1ccccc1`, the “activity change, negative = inhibition” value is reported as 13.8%.
`N#Cc1cc(NC(=O)C(=O)O)c(Cl)c(NC(=O)C(=O)O)c1` was tested, and the “activity change, negative = inhibition” value was -1.15% [at 42.5 µM].
For `CCc1ccccc1O`, the Potency was “inactive”.
With `CCCCC(CC)C(=O)OCCOCCOCCOC(=O)C(CC)CCCC` (stereo not given) the “activity change, negative = inhibition” value was 2.32%.
For `CC1=C(O)C(=O)OC1C` (stereo not given), the “activity change, negative = inhibition” value was -1.47%.
For `C=C1[C@H]2CC[C@@H]3[C@H]2C(C)(C)CCC[C@]13C`, the “activity change, negative = inhibition” value was 16.2%.
In the case of `O=Cc1cccc([N+](=O)[O-])c1`, the “activity change, negative = inhibition” value is reported as -1.15%.
`CCO[Si](C)(C)OCC` was tested, and the “activity change, negative = inhibition” value was -4.37%.
For `O=C(Cl)c1ccc(C(=O)Cl)cc1`, the Potency was “inactive”.
With `c1coc(CNc2ncnc3nc[nH]c23)c1` the “activity change, negative = inhibition” value was 11.1%.
For `CCOC(=O)C(C)Oc1ccc(Oc2cnc3cc(Cl)ccc3n2)cc1` (stereo not given), the Potency was “inactive”.
With `O=S(=O)(O)c1cccc2ccccc12` the “activity change, negative = inhibition” value was 0.15%.
With `O=C(/C=C/c1ccccc1)OCc1ccccc1` the Potency was “inactive”.
For `Cc1cc(C)c(C)c(O)c1`, the “activity change, negative = inhibition” value was -1.64%.
`CC/C=C\CCOC(=O)CC` was tested, and the “activity change, negative = inhibition” value was -3.21%.
For `Clc1cccc(Cl)c1NC1=NCCN1`, the Potency was “inactive”.
% is scaled to controls: 0 for no effect and ±100 for the full control effect.
